Reference: PubChem BioAssay (EPA / NIEHS)
Records with an inconclusive call do not appear. Activity calls are given as the source filed them. Rule for the calls, unless noted: active = hit-call score of the fitted dose curve at least 0.9, where 1 is the maximum; inconclusive = response in the unintended direction; inactive = score below 0.9.

Experiments:
[1] = TOX21_p53_BLA_p2_viability: Viability Assessment in the Tox21 HCT-116 p53 Agonism Beta-lactamase Assay, Phase 2 (AID 2283591);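 note: compound exposure lasted 16 h at 37 °C; actives lower the ATP signal meaning cytotoxicity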
Procedure, shortened: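 HCT116 p53-bla cells, 4000/well, dosed after 5 h plating (217-fold dilution of DMSO stocks) and incubated 16 h at 37C. Viability taken as cellular ATP by CellTiter-Glo luminescence after 30 min RT; signal loss marks cytotoxicity.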

[2] = biological target: Cellular tumor antigen p53 (Homo sapiens) (UniProt P04637); assay: TOX21_p53_BLA_p2_ratio: Tox21 HCT-116 p53 Agonism Beta-lactamase Assay, Ratio, Phase 2 (AID 2283592)
Procedure, shortened: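 Ratio endpoint: beta-lactamase cleavage of CCF4-AM, blue (460 nm) over green (530 nm). HCT116 reporter line; 16 h treatment, 37C; substrate 2 h RT.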

[3] = TOX21_p53_BLA_p3_viability: Viability Assessment in the Tox21 HCT-116 p53 Agonism Beta-lactamase Assay, Phase 3 (AID 2283593);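 note: cells exposed to compound for 16 h before reading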
Procedure, shortened: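 HCT116 cells, 4000/well, dosed 5 h after plating by pin transfer (217-fold dilution from DMSO stock) and incubated 16 h at 37C, 5% CO2. Viability read as ATP luminescence with CellTiter-Glo after 30 min at room temperature.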

[4] = biological target: Cellular tumor antigen p53 (Homo sapiens) (UniProt P04637); assay: TOX21_p53_BLA_p3_ratio: Tox21 HCT-116 p53 Agonism Beta-lactamase Assay, Ratio, Phase 3 (AID 2283596)
Procedure, shortened: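 Cells were seeded at 4000/well, rested 5 h at 37C, then dosed with DMSO compound solutions (217-fold dilution) for 16 h. CCF4-AM substrate was loaded for 2 h at room temperature, and the 460/530 nm emission ratio was fitted for gain of signal versus DMSO.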

[5] = TOX21_p53_BLA_p4_viability: Viability Assessment in the Tox21 HCT-116 p53 Agonism Beta-lactamase Assay, Phase 4 (AID 2283597);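 note: hits lower the luminescence signal meaning cytotoxicity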
Procedure, shortened: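 Cytotoxicity was inferred from loss of CellTiter-Glo luminescence. HCT116 cells had been dosed with compounds after 5 h plating, incubated 16 h at 37C and 5% CO2, and exposed to the CCF4-AM substrate for 2 h.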

[6] = biological target: Cellular tumor antigen p53 (Homo sapiens) (UniProt P04637); assay: TOX21_p53_BLA_p4_ratio: Tox21 HCT-116 p53 Agonism Beta-lactamase Assay, Ratio, Phase 4 (AID 2283601)
Procedure, shortened: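 HCT-116 p53 beta-lactamase reporter cells (4000/well) preincubated 5 h, then compound (217-fold dilution of DMSO stock) for 16 h at 37C. CCF4-AM substrate added 2 h at room temperature; 460/530 nm emission ratio fitted upward versus DMSO.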

[7] = biological target: Cellular tumor antigen p53 (Homo sapiens) (UniProt P04637); assay: TOX21_p53_BLA_p5_ratio: Tox21 HCT-116 p53 Agonism Beta-lactamase Assay, Ratio, Phase 5 (AID 2283599)
Procedure, shortened: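 HCT-116 p53-bla cells (4000/well) plated 5 h, dosed with compound (217-fold DMSO dilution) for 16 h at 37 C; CCF4-AM substrate 2 h at room temperature. Activity is the 460/530 nm emission ratio (405 nm excitation), fitted in gain-of-signal direction versus DMSO.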

[8] = TOX21_p53_BLA_p5_viability: Viability Assessment in the Tox21 HCT-116 p53 Agonism Beta-lactamase Assay, Phase 5 (AID 2283600)
Procedure, shortened: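 Luciferase-coupled ATP quantitation of cells treated for 16 h (37C, 5% CO2) with test chemicals delivered in DMSO via a 217-fold dilution; 4000 cells/well; reagent incubated 30 min at room temperature before luminescence reading.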

[9] = tested on: Brachyury (BRA) Protein Expression, Deisenroth Lab, TBXT (gene 6862); assay: CCTE_Deisenroth_DEVTOX-GLR_legacy_Bra: (Legacy) CCTE's DevTox GLR-Endo Assay Evaluation of Brachyury (BRA) Protein Expression, Deisenroth Lab (AID 2284329; active = hit-call score of the fitted dose curve at least 0.9, where 1 is the maximum; inactive = score below 0.9)
Procedure, shortened: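 Readout: percent Bra+ cells by high-content fluorescence imaging, Bra+ meaning mean intensity 5x BMAD over pluripotent control median. RUES2-GLR cells dosed twice over 48 h differentiation; DMSO-control median subtracted before concentration-response fitting.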

[10] = CCTE_Deisenroth_DEVTOX-GLR_legacy_CellCount: (Legacy) Viability Assessment in CCTE's DevTox GLR-Endo Assay, Deisenroth Lab (AID 2284331; active = hit-call score of the fitted dose curve at least 0.9, where 1 is the maximum; inactive = score below 0.9); settings: actives raise or lower the signal
Procedure, shortened: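 Viability is taken from imaged nuclei counts in fixed RUES2-GLR cultures after 48 h of differentiation under two 24 h-spaced chemical exposures, 10 concentrations from 1 nM to 200 uM, gain or loss versus DMSO baseline.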

[11] = tested on: SRY-box transcription factor 17 (SOX17) Protein Expression, Deisenroth Lab, SOX17 (gene 64321); assay: CCTE_Deisenroth_DEVTOX-GLR_legacy_Sox17: (Legacy) CCTE's DevTox GLR-Endo Assay Evaluation of SRY-box transcription factor 17 (SOX17) Protein Expression, Deisenroth Lab (AID 2284341; active = hit-call score of the fitted dose curve at least 0.9, where 1 is the maximum; inactive = score below 0.9); settings: actives raise or lower the signal
Procedure, shortened: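 Endoderm-differentiation readout in RUES2-GLR human pluripotent cells at 48 h, concentrations spanning 1 nM - 200 uM. Sox17-positive cells divided by total cell count; gain or loss relative to DMSO solvent control, n=4 experimental replicates.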

[12] = tested on: SRY-box transcription factor 2 (SOX2) Protein Expression, Deisenroth Lab, SOX2 (gene 6657); assay: CCTE_Deisenroth_DEVTOX-GLR_legacy_Sox2: (Legacy) CCTE's DevTox GLR-Endo Assay Evaluation of SRY-box transcription factor 2 (SOX2) Protein Expression, Deisenroth Lab (AID 2284346; active = hit-call score of the fitted dose curve at least 0.9, where 1 is the maximum; inactive = score below 0.9)
Procedure, shortened: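 Read-out: fraction of Sox2+ cells by high-content fluorescence imaging of fixed RUES2-GLR cells after 48 h differentiation with two 24 h-spaced exposures. Positivity cutoff 5x BMAD above endoderm control median; 0.2% DMSO median subtracted.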

[13] = tested on: SRY-box transcription factor 17 (SOX17) Protein Expression, Deisenroth Lab, SOX17 (gene 64321); assay: CCTE_Deisenroth_DEVTOX-GLR_Endo_SOX17: CCTE's DevTox GLR-Endo Assay Evaluation of SRY-box transcription factor 17 (SOX17) Protein Expression, Deisenroth Lab (AID 2284413; active = hit-call score of the fitted dose curve at least 0.9, where 1 is the maximum; inactive = score below 0.9)
Procedure, shortened: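 Human RUES2-GLR cells carrying an inducible fluorescent reporter are differentiated in defined media for 48 h and dosed twice, 24 h apart. After fixation and nuclear staining, imaging yields SOX17+ cell percentage relative to 0.2% DMSO-treated differentiated cells.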

[14] = CCTE_Deisenroth_DEVTOX-GLR_Endo_CellCount: Viability Assessment in CCTE's DevTox GLR-Endo Assay, Deisenroth Lab (AID 2284420; active = hit-call score of the fitted dose curve at least 0.9, where 1 is the maximum; inactive = score below 0.9)
Procedure, shortened: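 RUES2-GLR human pluripotent cells seeded 24 h, then differentiated 48 h with two chemical exposures at 24 h intervals (10-point, 1 nM - 200 uM). Fixed, nuclear-stained, imaged; nuclei counts give % change in cell count versus 0.2% DMSO.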

[15] = tested on: SRY-box transcription factor 17 (SOX17) Protein Expression, Deisenroth Lab, SOX17 (gene 64321); assay: CCTE_Deisenroth_DEVTOX-GLR_Pluri_SOX17: CCTE's DevTox GLR-Pluri Assay Evaluation of SRY-box transcription factor 17 (SOX17) Protein Expression, Deisenroth Lab (AID 2284427)
Procedure, shortened: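 RUES2-GLR human pluripotent cells were seeded 24 h, then differentiated 48 h in defined media with two chemical exposures 24 h apart (10-point series, 1 nM - 200 uM). Fixed, nuclear-stained cells were imaged; %SOX17+ cells minus 0.2% DMSO control reported.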

[16] = tested on: Brachyury (BRA) Protein Expression, Deisenroth Lab, TBXT (gene 6862); assay: CCTE_Deisenroth_DEVTOX-GLR_Pluri_BRA: CCTE's DevTox GLR-Pluri Assay Evaluation of Brachyury (BRA) Protein Expression, Deisenroth Lab (AID 2284429)
Procedure, shortened: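 RUES2-GLR reporter line; 48 h mesoderm differentiation; two exposures, 24 h apart; 1 nM - 200 uM, 10 points; nuclear stain, high-content imaging, 5 fields/well; endpoint = %BRA+ cells of total count minus 0.2% DMSO; n=4.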

[17] = CCTE_Deisenroth_DEVTOX-GLR_Pluri_CellCount: Viability Assessment in CCTE's DevTox GLR-Pluri Assay Evaluation of Total Cell Counts, Deisenroth Lab (AID 2284430; active = hit-call score of the fitted dose curve at least 0.9, where 1 is the maximum; inactive = score below 0.9)
Procedure, shortened: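 Cytotoxicity readout: fluorescent nuclei counts by high-content imaging, expressed as percent change relative to 0.2% DMSO. Human RUES2-GLR pluripotent line differentiated 48 h, dosed twice at 24-h intervals across 1 nM - 200 uM (10 points).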

[18] = TOX21_PR_BLA_Followup_Agonist_viability: Viability Assessment in the Tox21 HEK293 Progesterone Receptor (PR) Agonism Beta-lactamase Follow-Up Assay (AID 2283935);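 note: signal loss means lower viability so actives are cytotoxic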
Procedure, shortened: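 Run multiplexed with the beta-lactamase FRET read, this endpoint measures ATP by CellTiter-Glo luminescence (30 min, room temperature). PR-UAS-bla HEK293T cells received compound 6 hr after plating and were then incubated 16 hr at 37C in 2% stripped serum.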

[19] = TOX21_PR_BLA_Followup_Antagonist_viability: Viability Assessment in the Tox21 HEK293 Progesterone Receptor (PR) Antagonism Beta-lactamase Follow-Up Assay (AID 2283936);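 note: cells exposed to compound with R5020 agonist for 16 h; hits lower the luminescence signal meaning cytotoxicity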
Procedure, shortened: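 PR-UAS-bla HEK293T cells in medium with 2% charcoal-stripped FBS were treated with compounds plus R5020 for 16 hr at 37C. After the beta-lactamase read, CellTiter-Glo was added to the same wells and luminescence read after 30 min at room temperature.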

Measured: AC50

Sequence of Cellular tumor antigen p53 (Homo sapiens) (P04637 whole entry, looked up): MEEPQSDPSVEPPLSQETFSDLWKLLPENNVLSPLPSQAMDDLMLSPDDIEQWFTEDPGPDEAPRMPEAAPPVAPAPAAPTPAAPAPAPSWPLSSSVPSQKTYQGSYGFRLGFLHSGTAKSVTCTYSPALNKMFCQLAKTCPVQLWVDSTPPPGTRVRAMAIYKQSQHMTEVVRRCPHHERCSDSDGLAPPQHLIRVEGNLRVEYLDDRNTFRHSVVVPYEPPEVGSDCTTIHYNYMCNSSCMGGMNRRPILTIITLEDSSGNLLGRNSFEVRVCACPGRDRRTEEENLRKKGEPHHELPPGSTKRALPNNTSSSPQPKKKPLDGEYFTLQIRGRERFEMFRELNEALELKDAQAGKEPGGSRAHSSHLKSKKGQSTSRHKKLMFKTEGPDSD

OCC(CBr)(CBr)CBr
inactive: [1] | [2] | [3] | [4] | [5] | [6]

NC(=S)N/N=C/c1cccnc1
inactive: [1] | [2] | [3] | [4] | [5] | [6]

COc1cc(Cc2cnc(N)nc2N)cc(OC)c1OC
inactive: [1] | [2] | [3] | [4] | [7] | [8]

CC(C)(c1ccc(Oc2ccc3c(c2)C(=O)OC3=O)cc1)c1ccc(Oc2ccc3c(c2)C(=O)OC3=O)cc1
inactive: [1] | [2] | [3] | [4] | [7]

O=C(c1ccc(F)cc1)C1CCN(CCn2c(=O)[nH]c3ccccc3c2=O)CC1
inactive: [1] | [2] | [3] | [4] | [5] | [8] | [6] | [9] | [17]
active: [10] 58.8 µM | [11] 39.9 µM | [12] 9.92 µM | [13] 37.9 µM | [14] 58.4 µM | [15] 100 µM | [16] 127 µM

O
inactive: [1] | [2] | [3] | [4] | [5] | [6]

CCCCN1CCCC1C(=O)Nc1c(C)cc(C)cc1C (centres undefined)
inactive: [1] | [2] | [3] | [4] | [5] | [8] | [6] | [18] | [19]
